Experimental data reported in PubChem BioAssay (Tox21).
Values joined by “and” are separate entries in the source; they are usually repeats but may differ in a detail not shown here. Equal entries are not always repeated. Records with an inconclusive call do not appear. A call without a number means that no potency is given here. More than one record can exist for a structure, and the calls need not agree. Active and inactive are the calls of the source. Unless noted, calls come from the whole dose curve; as a rule, active = well fitted curve in the direction sought with a large enough effect in the repeat runs; inconclusive = weak or mixed curves; inactive = no such curve, though single readings can be large; an effect the other way counts as inactive or inconclusive.

Key:
[1] = molecular target: Thyrotropin receptor (Homo sapiens) (UniProt P16473); experiment: qHTS assay to identify small molecule antagonists of the thyroid stimulating hormone receptor (TSHR) signaling pathway (AID 1259385; calls by dose curve; note: nearly all actives have a fitted effect of over 20% in size)
Method in brief: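 TSHR-HEK293 cells were plated and held 18 h at 37C/5% CO2, then given compound plus Ro20-1724 and stimulated with TSH at 1.5 ng/mL final. After 30 min at room temperature, cAMP was detected with cAMP-d2/anti-cAMP-cryptate (1 h) by fluorescence.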

[2] = qHTS assay to identify small molecule agonists of the estrogen receptor alpha (ER-alpha) signaling pathway in the presence of an antagonist - cell viability counter screen (AID 1259386);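 note: series mostly up to about 92 µM; cells exposed to compounds for 22 h at 37 °C before the viability read; nearly all actives have a fitted effect of over 30% in size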
Method in brief: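 Steps: 5-day stripped-FBS culture; seed and incubate 24hr; add ICI-182,780 (10.0nM final); pin 15-point compound titration; incubate 22hr at 37C; add CellTiter-Fluor at 21hr; read fluorescence.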

[3] = molecular target: Progesterone receptor (Homo sapiens) (UniProt P06401); experiment: qHTS assay to identify small molecule antagonists of the progesterone receptor (PR) signaling pathway (AID 1346795; active = well fitted inhibition curve with a large enough effect in the signal ratio in the repeat runs, not every such curve was filed as active; the % refers to the signal ratio; note: potency is the fitted concentration of half-maximal effect)
Method in brief: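 After 6 hr plating at 37C in 2% stripped-serum medium, PR-UAS-bla HEK293T cells got compounds, then 1 nM R5020. Sixteen hours later, LiveBLAzer substrate was applied for 2 hr at room temperature and fluorescence was recorded.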

[4] = qHTS assay to identify small molecule antagonists of the progesterone receptor (PR) signaling pathway - cell viability counter screen (AID 1346798); note: series mostly up to about 92 µM; nearly all actives have a fitted effect of over 50% in size
Method in brief: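 Viability was determined by ATP-based luminescence (CellTiter-Glo) in PR-UAS-bla HEK293T cells cultured in 2% charcoal-stripped serum and incubated 16 hr with compounds under R5020 stimulation.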

[5] = qHTS assay to identify small molecule agonists of the progesterone receptor (PR) signaling pathway - cell viability counter screen (AID 1346799; calls by dose curve; note: nearly all actives have a fitted effect of over 45% in size)
Method in brief: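 Viability was scored by ATP luminescence (CellTiter-Glo, 30 min, room temperature) in the same wells used for the reporter readout, after 16 hr compound exposure of PR-UAS-bla HEK293T cells.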

[6] = qHTS assay to identify small molecule antagonists of the TGF-beta/Smad signaling pathway - cell viability counter screen (AID 1346824); note: nearly all actives have a fitted effect of over 50% in size
Method in brief: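 SBE-bla HEK 293T cells were plated overnight at 37 C, then given compounds in DMSO plus TGF-beta1 (added as 0.25 ng/mL solution) for 5 hr. After the bla read, CellTiter-Glo was added to the same wells and luminescence read after 30 min at room temperature.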

[7] = qHTS assay to identify small molecule agonists of the TGF-beta/Smad signaling pathway - cell viability counter screen (AID 1346829); note: top concentration of the series differs between compounds; nearly all actives have a fitted effect of over 45% in size
Method in brief: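 Cytotoxicity counter screen: CellTiter-Glo luminescence (30 min, room temperature) measured in the SBE-bla HEK 293T reporter wells after 5 hr compound treatment at 37 C and the 2 hr substrate step.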

[8] = qHTS assay to identify small molecule agonists of the TGF-beta/Smad signaling pathway (AID 1346859; active = well fitted activation curve with a large enough effect in the signal ratio in the repeat runs, not every such curve was filed as active; the % refers to the signal ratio; note: series mostly up to about 77 µM)
Method in brief: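 Dual-wavelength fluorescence (460/530 nm emission) quantified beta-lactamase expression under the Smad binding element in HEK 293T cells following 5 hr compound treatment at 37 C.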

[9] = molecular target: Thyrotropin-releasing hormone receptor (Homo sapiens) (UniProt P34981); experiment: qHTS assay to identify small molecule antagonists of the thyrotropin-releasing hormone receptor (TRHR) signaling pathway (AID 1346877; active = well fitted inhibition curve with a large enough effect in the repeat runs, not every such curve was filed as active; note: series mostly up to about 51 µM)
Method in brief: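 Human TRHR in HEK293 cells; inhibition of the intracellular calcium rise triggered by 1 nM TRH was followed by fluorescence over 3 min. Compounds were run at 15 concentrations, three replicates each.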

[10] = molecular target: Thyrotropin-releasing hormone receptor (Homo sapiens) (UniProt P34981); experiment: qHTS assay to identify small molecule agonists of the thyrotropin-releasing hormone receptor (TRHR) signaling pathway (AID 1346891; calls by dose curve;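 note: HEK293 cells expressing TRHR with calcium dye readout; series mostly up to about 58 µM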)
Method in brief: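 Kinetic fluorescence (3 min, 1 s intervals) reported intracellular calcium after compound transfer onto TRHR-Hek293 cells pre-loaded with dye for 2 h at 37 °C.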

[11] = Human pregnane X receptor (PXR) small molecule agonists, qHTS cell viability counter screen (AID 1346977); note: nearly all actives have a fitted effect of over 50% in size
Method in brief: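 HepG2 cells stably carrying the PXR-Luc reporter are cultured with 5% charcoal-stripped FBS and treated with compounds for 24hr. CellTiter-Fluor is added at 23hr and fluorescence is read after 1hr.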

[12] = Caspase-3/7 induction in HepG2 cells by small molecules, qHTS assay (AID 1346978); note: nearly all actives have a fitted effect of over 15% in size
Method in brief: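 Wild-type HepG2 cells (2,000/well) were settled 5 h at 37 C, 5% CO2, then exposed to compounds in DMSO for 17 h. Caspase-3/7 activity was read by luminescence 30 min after adding Caspase-Glo 3/7 reagent at room temperature.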

[13] = Caspase-3/7 induction in CHO-K1 cells by small molecules, qHTS cell viability counter screen (AID 1346979); note: nearly all actives have a fitted effect of over 35% in size
Method in brief: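 Seeding: 1,500 CHO-K1 cells/well. Rest: 5hr, 37C. Treatment: compounds in DMSO, 16hr. Read: CellTiter-Fluor, 1hr, fluorescence.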

[14] = Caspase-3/7 induction in CHO-K1 cells by small molecules, qHTS assay (AID 1346980); note: nearly all actives have a fitted effect of over 15% in size
Method in brief: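 Wild-type cells were seeded at 1,500 per well and settled 5 hr at 37 C, 5% CO2, then exposed to DMSO-dissolved compounds for 17 hr. Caspase-Glo 3/7 reagent was added, and luminescence was read after 30min at room temperature.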

[15] = Caspase-3/7 induction in HepG2 cells by small molecules, qHTS cell viability counter screen (AID 1346981); note: series mostly up to about 92 µM; nearly all actives have a fitted effect of over 30% in size
Method in brief: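 The parent HepG2 line is plated at 2,000 cells per well and rested 5 hr before compound pinning from DMSO stocks. Following a 16-hr treatment at 37 C, a fluorogenic live-cell substrate (CellTiter-Fluor) reports viability after 1 hr.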

[16] = molecular target: Nuclear receptor subfamily 1 group I member 2 (Homo sapiens) (UniProt O75469); experiment: Human pregnane X receptor (PXR) small molecule agonists, qHTS assay (AID 1346982); note: nearly all actives have a fitted effect of over 35% in size; note: potency is the fitted concentration of half-maximal effect
Method in brief: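 After plating in 5% charcoal-stripped FBS and a 5 hr rest, PXR-Luc HepG2 cells received compounds in DMSO. Following 24 hr at 37 C, ONE-Glo was added and light output read.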

[17] = molecular target: Progesterone receptor (Homo sapiens) (UniProt P06401); experiment: qHTS assay to identify small molecule agonists of the progesterone receptor (PR) signaling pathway (AID 1346784; calls by dose curve; note: nearly all actives have a fitted effect of over 30% in size)
Method in brief: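 The screen uses PR-UAS-bla HEK 293T cells in charcoal-stripped serum (2%). Compounds are applied for 16 hr at 37C after a 6 hr pre-incubation, and reporter activity is detected with a FRET beta-lactamase substrate after 2 hr at room temperature.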

[18] = molecular target: Nuclear receptor subfamily 1 group I member 2 (Rattus norvegicus) (UniProt Q9R1A7); experiment: Rat pregnane X receptor (rPXR) activation by small molecules, qHTS assay (AID 1346983); settings: rPXR luciferase reporter cells, One-Glo luminescence, 24 h; stronger effect = higher value; note: nearly all actives have a fitted effect of over 20% in size
Method in brief: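 Cell-based rPXR luciferase reporter assay, 2,000 cells per well, rested 5hr at 37 C before compound addition in DMSO, then 24 hr at 37 C. One-Glo reagent was added and luminescence read after 30 min at room temperature.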

[19] = molecular target: Nuclear receptor subfamily 1 group I member 2 (Homo sapiens) (UniProt O75469); experiment: CYP3A4 induction through human pregnane X receptor (PXR) by small molecules, qHTS assay (AID 1346984); note: nearly all actives have a fitted effect of over 40% in size
Method in brief: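 Human PXR activation is tracked via CYP3A4 promoter-luciferase in DPX-2 (HepG2) cells. Compounds treat cells for 24hr at 37C, and luminescence is read after One-Glo.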

[20] = molecular target: Nuclear receptor subfamily 1 group I member 2 (Homo sapiens) (UniProt O75469); experiment: Human pregnane X receptor (PXR) activation by small molecules, qHTS assay (AID 1346985); note: nearly all actives have a fitted effect of over 40% in size
Method in brief: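 DPX-2 cells (HepG2 co-transfected with a PXR response element and a CYP3A4-promoter luciferase construct) were seeded at 2,000 per well, rested 5 hr at 37C, then exposed to DMSO-dissolved compounds for 24 hr. Activation was read as luciferase luminescence.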

Thyrotropin-releasing hormone receptor (Homo sapiens), sequence (P34981 whole entry, looked up): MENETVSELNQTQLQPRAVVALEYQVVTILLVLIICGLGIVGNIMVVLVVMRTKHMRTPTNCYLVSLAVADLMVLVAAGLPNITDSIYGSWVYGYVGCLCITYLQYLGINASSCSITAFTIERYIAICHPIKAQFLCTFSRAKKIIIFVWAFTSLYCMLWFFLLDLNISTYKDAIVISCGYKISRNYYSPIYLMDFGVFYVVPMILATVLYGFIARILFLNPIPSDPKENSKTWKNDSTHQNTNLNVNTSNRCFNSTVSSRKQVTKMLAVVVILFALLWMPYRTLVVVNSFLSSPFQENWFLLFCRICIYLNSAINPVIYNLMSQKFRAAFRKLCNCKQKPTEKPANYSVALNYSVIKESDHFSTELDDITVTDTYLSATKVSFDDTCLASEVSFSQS
Nuclear receptor subfamily 1 group I member 2 (Homo sapiens), sequence (O75469 whole entry, looked up): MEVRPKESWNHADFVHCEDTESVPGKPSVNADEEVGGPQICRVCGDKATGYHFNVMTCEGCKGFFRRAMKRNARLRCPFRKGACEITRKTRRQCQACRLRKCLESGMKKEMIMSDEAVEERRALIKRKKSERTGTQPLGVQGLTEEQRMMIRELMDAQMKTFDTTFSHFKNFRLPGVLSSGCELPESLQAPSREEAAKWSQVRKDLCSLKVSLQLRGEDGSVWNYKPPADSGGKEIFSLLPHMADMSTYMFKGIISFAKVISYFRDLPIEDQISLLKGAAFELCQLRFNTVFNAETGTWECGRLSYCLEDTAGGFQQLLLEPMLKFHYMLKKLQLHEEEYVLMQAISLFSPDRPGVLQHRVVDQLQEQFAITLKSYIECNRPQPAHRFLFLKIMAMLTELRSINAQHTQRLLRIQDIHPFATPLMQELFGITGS
Progesterone receptor (Homo sapiens), sequence (P06401 whole entry, looked up): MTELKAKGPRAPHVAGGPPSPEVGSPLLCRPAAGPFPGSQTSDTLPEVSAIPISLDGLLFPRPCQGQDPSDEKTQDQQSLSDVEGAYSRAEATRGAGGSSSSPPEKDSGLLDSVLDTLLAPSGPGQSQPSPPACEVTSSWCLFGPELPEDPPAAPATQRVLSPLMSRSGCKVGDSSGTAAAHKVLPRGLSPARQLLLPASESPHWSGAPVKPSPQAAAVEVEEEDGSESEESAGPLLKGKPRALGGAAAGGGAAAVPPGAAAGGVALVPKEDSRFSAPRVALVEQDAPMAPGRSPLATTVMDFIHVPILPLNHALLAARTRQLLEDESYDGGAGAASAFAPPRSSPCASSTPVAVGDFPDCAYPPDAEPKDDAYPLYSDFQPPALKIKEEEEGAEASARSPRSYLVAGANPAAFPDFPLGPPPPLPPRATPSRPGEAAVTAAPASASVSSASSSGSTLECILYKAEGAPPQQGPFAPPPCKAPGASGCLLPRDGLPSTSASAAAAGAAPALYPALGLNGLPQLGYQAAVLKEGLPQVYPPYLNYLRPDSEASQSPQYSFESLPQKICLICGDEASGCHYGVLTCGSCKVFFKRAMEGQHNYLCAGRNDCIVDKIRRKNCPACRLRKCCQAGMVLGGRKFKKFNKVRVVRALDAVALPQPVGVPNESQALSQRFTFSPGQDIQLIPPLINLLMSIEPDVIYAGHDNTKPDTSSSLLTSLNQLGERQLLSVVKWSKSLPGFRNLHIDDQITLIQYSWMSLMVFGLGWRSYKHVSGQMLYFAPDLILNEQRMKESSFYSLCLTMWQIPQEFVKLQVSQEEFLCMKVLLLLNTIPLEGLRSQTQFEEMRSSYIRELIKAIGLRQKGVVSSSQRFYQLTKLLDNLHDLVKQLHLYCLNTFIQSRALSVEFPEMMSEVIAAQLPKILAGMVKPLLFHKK
Thyrotropin receptor (Homo sapiens), sequence (P16473 whole entry, looked up): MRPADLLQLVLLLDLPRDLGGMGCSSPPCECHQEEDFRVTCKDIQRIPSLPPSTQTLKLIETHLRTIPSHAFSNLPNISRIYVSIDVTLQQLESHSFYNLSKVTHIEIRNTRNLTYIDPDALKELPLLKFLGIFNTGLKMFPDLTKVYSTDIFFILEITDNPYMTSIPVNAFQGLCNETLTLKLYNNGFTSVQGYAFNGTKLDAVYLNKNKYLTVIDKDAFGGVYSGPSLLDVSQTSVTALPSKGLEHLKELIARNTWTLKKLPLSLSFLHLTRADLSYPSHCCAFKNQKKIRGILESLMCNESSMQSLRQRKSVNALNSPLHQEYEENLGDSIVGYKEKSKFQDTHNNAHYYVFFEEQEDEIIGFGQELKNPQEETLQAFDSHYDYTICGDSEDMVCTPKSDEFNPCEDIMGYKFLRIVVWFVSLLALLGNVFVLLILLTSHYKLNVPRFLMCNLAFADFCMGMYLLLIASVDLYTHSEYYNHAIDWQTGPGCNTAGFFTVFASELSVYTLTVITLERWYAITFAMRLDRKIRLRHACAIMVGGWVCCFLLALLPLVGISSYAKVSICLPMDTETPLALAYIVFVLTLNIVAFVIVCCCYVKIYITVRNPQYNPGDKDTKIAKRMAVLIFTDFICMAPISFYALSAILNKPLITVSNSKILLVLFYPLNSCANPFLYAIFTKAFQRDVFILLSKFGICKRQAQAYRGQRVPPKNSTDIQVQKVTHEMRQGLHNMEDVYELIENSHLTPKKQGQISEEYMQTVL
Nuclear receptor subfamily 1 group I member 2 (Rattus norvegicus), sequence (Q9R1A7 whole entry, looked up): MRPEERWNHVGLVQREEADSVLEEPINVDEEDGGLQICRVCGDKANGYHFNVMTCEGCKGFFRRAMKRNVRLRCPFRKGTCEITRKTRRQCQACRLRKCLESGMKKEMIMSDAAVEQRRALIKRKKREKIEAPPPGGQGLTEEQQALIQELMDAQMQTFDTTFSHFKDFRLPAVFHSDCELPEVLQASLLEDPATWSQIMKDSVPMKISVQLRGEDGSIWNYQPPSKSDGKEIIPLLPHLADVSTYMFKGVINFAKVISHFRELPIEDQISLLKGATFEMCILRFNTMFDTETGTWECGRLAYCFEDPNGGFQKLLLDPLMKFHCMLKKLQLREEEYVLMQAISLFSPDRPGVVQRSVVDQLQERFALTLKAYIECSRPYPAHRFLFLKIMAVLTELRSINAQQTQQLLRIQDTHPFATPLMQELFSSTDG

SMILES | outcome [1] | Potency [2] | Potency [3] | Potency [4] | Potency [5] | Potency [6] | Potency [7] | outcome [8] | Potency [9] | Potency [10] | Potency [11] | Potency [12] | Potency [13] | Potency [14] | Potency [15] | Potency [16] | Potency [17] | max activation [18] | outcome [19] | outcome [20]
c1ccc(NNc2ccccc2)cc1 | inactive | inactive | inactive | inactive | inactive | inactive | inactive | inactive | inactive | inactive | inactive | inactive | inactive | inactive | inactive | inactive and 48.6 µM (active) |  |  |  | 
Cc1cc(Cl)ccc1OCCCC(=O)O | inactive | inactive | inactive | inactive | inactive | inactive | inactive |  | inactive | inactive | inactive | inactive | inactive | inactive | inactive | inactive | inactive |  |  | 
O=P(O)(O)CCCl | inactive | inactive | inactive | inactive | inactive | inactive | inactive | inactive | inactive | inactive | inactive | inactive |  | inactive | inactive | inactive |  |  |  | 
CCCCCCCCOC(=O)c1ccccc1C(=O)OCCCCCCCC | inactive | inactive | inactive | inactive | inactive | inactive | inactive | inactive | inactive | inactive | inactive | inactive | inactive | inactive | inactive | 68.4 µM (active) and inactive |  | -0.303% (inactive) | inactive | inactive
Nc1ccc(-c2ccccc2)cc1 | inactive | inactive | 1.99 µM (active) | inactive | inactive | inactive | inactive | inactive | inactive | inactive | inactive | inactive |  | inactive | inactive | 28.1 µM (active) and 30.6 µM (active) |  |  |  | 
Cc1cc(C)cc(C)c1 | inactive | inactive | inactive | inactive | inactive | inactive | inactive | inactive | inactive | inactive | inactive | inactive |  | inactive | inactive | inactive |  |  |  | 
Oc1cc(Cl)c(Cl)cc1Cl | inactive | inactive | 60.6 µM (active) and inactive and 54.5 µM (active) | inactive |  | inactive | inactive | inactive | inactive | inactive | inactive | inactive |  | inactive | inactive | 60.6 µM (active) | inactive | -1.86% (inactive) | inactive | inactive
c1cc(OCC2CO2)ccc1Cc1ccc(OCC2CO2)cc1 (stereo unspecified) | inactive | inactive |  |  |  | inactive | inactive | inactive | inactive | inactive |  | inactive |  | inactive | inactive | 68.9 µM (active) and 61.1 µM (active) | inactive |  |  | 
